# HT1080 IDH1KD tx: qHTS for induction of synthetic lethality in tumor cells producing 2HG: qHTS for the HT-1080-IDH1KD cell line | HT-1080 IDH1 knockdown viability, ATP luminescence, 48 h | Potency, µM (titrated, usually from 46.1 µM), inactives show at the top dose activity, negative = toxicity, actives largely listed as cytotoxic | 360,000 tested, 2% active;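 note: potency is the fitted concentration of half-maximal effect; 0% = DMSO wells and -100% = cell-free medium wells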
#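 CellTiter-Glo luminescence after 48 h compound exposure at 37 degrees C of IDH1-knockdown HT-1080 cells in 5% FBS RPMI. %Activity scaled between DMSO wells and cell-free media wells, with curves fitted and assigned curve classes.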
# uPA generation: qHTS for Inhibitors of Cell Surface uPA Generation; cell surface uPA generation assay, qHTS; Potency, µM (doses to about 38.3 µM), for the others: top-dose activity change, negative = inhibition, actives largely listed as inhibitors; 330,000 tested, 0.31% active; AID 540303, 2011; active = well fitted inhibition curve with a large enough effect; inconclusive = small, poorly fitted or top-dose-only effect; inactive = no such curve, though single readings can be large or run the other way; tested in mouse RAW 264.7 cells; note: potency is the fitted concentration of half-maximal effect; nearly all actives have a fitted effect of over 55% in size
# IL-1B inflam inh: qHTS for Inhibitors of Inflammasome Signaling: IL-1-beta AlphaLISA Primary Screen | THP-1 LPS/ATP IL-1B secretion, AlphaLISA, 16 h; stronger effect = lower value | activity change, % at 57.5 µM | 360,000 tested, 4.7% active | AID 743279, 2014; in the data active = activity change below about -50%; inconclusive = mostly about -30% to -49%
#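 Secreted IL-1B measured by AlphaLISA bead assay after 16 h compound exposure of THP-1 cells; compounds (final up to 57.5 uM) added 1 h before LPS (250 ng/mL) and ATP (1.25 mM) stimulation; lower signal means less secretion.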
# TDP1 cell CPT: qHTS for Inhibitors of human tyrosyl-DNA phosphodiesterase 1 (TDP1): qHTS in cells in presence of CPT | chicken DT40 Tdp1-/-;hTDP1 cells + 20 nM CPT, ATP luminescence, 48 h | Potency, µM (doses to about 46.2 µM), without a hit: at the highest dose activity change, negative = growth inhibition, most hits filed as inhibitors | 420,000 tested, 12% active | AID 686979, 2013; note: potency is the fitted concentration of half-maximal effect; nearly all actives have a fitted effect of over 55% in size
#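 Cell growth measured by CellTiter-Glo luminescence after a minimum 48 h, 37 C compound exposure with 20 nM CPT in Tdp1-knockout DT40 cells stably expressing hTDP1, seeded 400/well; qHTS titration format.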
# TDP1 cell noCPT: qHTS for Inhibitors of human tyrosyl-DNA phosphodiesterase 1 (TDP1): qHTS in cells in absence of CPT | DT40 Tdp1-/- hTDP1 cells, no CPT, ATP luminescence, 48 h | Potency, µM (series often up to 46.2 µM), inactives show at the top dose activity change, negative = growth inhibition, most hits filed as inhibitors | 420,000 tested, 15% active; note: potency is the fitted concentration of half-maximal effect; nearly all actives have a fitted effect of over 55% in size
#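 DT40 Tdp1-/-;hTDP1 cells, no CPT (DMSO vehicle only), 400 cells/well; compounds pin-transferred; ≥48 hr, 37 °C; CellTiter-Glo 30 min RT dark, luminescence read.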
# HT1080NT lethal: qHTS for induction of synthetic lethality in tumor cells producing 2HG: qHTS for the HT-1080-NT fibrosarcoma cell line; Potency, µM (doses to about 46.1 µM), inactives show at the highest dose activity, negative = less viability, hits mostly cytotoxic; 360,000 tested, 1.6% active; AID 686970, 2013; HT-1080-NT fibrosarcoma viability, CellTiter-Glo ATP luminescence, 48 h;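 note: NT is the 2HG producing partner of a matched IDH1 knockdown line; potency is the fitted concentration of half-maximal effect; 0% = DMSO-treated cells and -100% = media-only wells without cells; nearly all actives have a fitted effect of over 55% in size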
#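 HT-1080-NT fibrosarcoma cells (2HG-overproducing), 750 cells/well in RPMI with 5% FBS, dosed after 2 h and incubated 48 h at 37C. CellTiter-Glo luminescence normalized to DMSO and no-cell wells; concentration-response curves fitted and classed.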
# Active calls of the source: *; ? = inconclusive; · = no result given; [ ] = dose if it differs, or a comment. An excerpt weighted towards active compounds, which were near 19% of everything screened. Unless noted, calls come from the whole dose curve; as a rule, active = well fitted curve in the direction sought with a large enough effect; inconclusive = small, poorly fitted or top-dose-only effect, or another doubt; inactive = no such curve, though single readings can be large; an effect the other way counts as inactive or inconclusive. Unless noted, % is set by controls: 0 for no effect and ±100 for the full control effect.
SMILES,HT1080 IDH1KD tx,uPA generation,IL-1B inflam inh,TDP1 cell CPT,TDP1 cell noCPT,HT1080NT lethal
COc1ccc(C2c3c(-c4ccccc4)n[nH]c3C(=O)N2c2ccc(C(=O)O)cc2)c(OC)c1 (stereo not drawn),·,·,·,0%,-2%,·
COc1ccccc1NC(=O)c1c(NC(=O)c2ccccc2Cl)sc2c1CCC2,·,·,·,-2%,-7%,·
CCN(CC)S(=O)(=O)c1ccc2c(c1)N(CC(=O)NCCCN1CCN(c3ccccc3F)CC1)C(=O)CO2,·,·,·,23µM*,?,·
CC(C)NC(=O)COc1coc(CN2CCN(c3ccccc3)CC2)cc1=O,2%,11%,16,10%,3%,4%
CN(N=O)C(=O)N[C@@H]1[C@@H](O)[C@H](O)[C@@H](CO)O[C@@H]1O,·,·,·,-2%[21.1 µM],-13%[21.1 µM],·
Nc1ccc(Cc2ccc([N+](=O)[O-])cc2)cc1,-10%,-3%,-50*,-25%,?,-8%
Nc1ccc(-c2nc3ccc(N)cc3o2)cc1,-2%,7.9µM*,?,-29%,?,0%
O=C(CSc1nnc(CNc2ccccc2)o1)N1CCCc2ccccc21,7%,2%,0,3%,-30%,-3%
Cc1c(C(=O)NCC2Cc3cccc(-c4cncnc4)c3O2)c(-c2ccccc2)nn1-c1ccccc1 (stereo not drawn),·,·,·,-8%[9.04 µM],-16%,·
O=C1CC(c2ccncc2)c2cc3c(cc2N1)OCCO3 (stereo not drawn),-6%,-9%,9,5%,-3%,-4%
Fc1ccc(CN2CCCN(C(=S)Nc3ccc(F)cc3)CC2)cc1,0%,-2%,-7,-12%,-23%,0%
CC1(C(=O)NC2CCN(Cc3ccccc3)CC2)CCN1Cc1cc2ccccc2o1 (stereo not drawn),-12%,·,-12,?,-85%,-21%
CC(C)(C)c1ccc(CC(=O)N2CCC2(C)C(=O)NS(=O)(=O)c2ccccc2)cc1 (stereo not drawn),5%,·,-74*,-3%,5%,4%
Cc1cccc(Nc2nnc(-c3ccc(N4CCOCC4)c([N+](=O)[O-])c3)c3ccccc23)c1,-12%,-4%,-62*,?,18µM*,-21%
CC(C)(C)C1CCc2c(sc(NC(=O)Cn3nnc(-c4cccc(C(F)(F)F)c4)n3)c2C#N)C1 (stereo not drawn),·,·,·,-2%,-1%,·
Cc1ccc2c(c1)c(=O)c(S(=O)(=O)c1ccc(C)c(C)c1)cn2CC(=O)Nc1ccccc1,·,·,·,-1%,-19%,·
COc1ccccc1CNc1ccc(-c2nc(C)no2)cc1[N+](=O)[O-],·,·,·,7.3µM*,7.3µM*,·
CC(C)c1ccccc1-n1c(SCC(=O)N2CCN(c3ccccc3)CC2)nnc1-c1cccnc1,?,7%,?,16µM*,23µM*,?
O=C(NCc1ccco1)C1CCN(c2ccc(S(=O)(=O)N3CCOCC3)cc2[N+](=O)[O-])CC1,-17%,2%,-9,?,23µM*,-2%
COc1c(Cl)cc(Cl)cc1C(=O)Nc1ccc(CN2CCOCC2)cc1,3%,-22%,-58*,16µM*,?,0%
CC(C)c1ccc(CC(=O)N2CCC2(C)C(=O)NCC(C)(C)C)cc1 (stereo not drawn),-18%,·,-74*,?,23µM*,1%
O=C(CSc1nnc(SCc2ccc(Cl)cc2)s1)N/N=C/c1c(Cl)cccc1Cl,?,5%,18,?,26µM*,?
CCN(Cc1nc2ccccc2c(=O)[nH]1)C(=O)c1ccc(C)c(NC(=O)c2ccco2)c1,-11%,5%,-5,-23%,?,-6%
Cc1cccn2c(=O)c3cc(C(=O)NCc4ccco4)c(=N)n(C4CCCCC4)c3nc12,?,-7%,-98*,?,?,?
CC1CCN(C2CCN(S(=O)(=O)c3ccc(C(F)(F)F)cc3)CC2)CC1,1%,-4%,-2,3%,-21%,-2%
SMILES,HT1080 IDH1KD tx,uPA generation,IL-1B inflam inh,TDP1 cell CPT,TDP1 cell noCPT,HT1080NT lethal
Cc1ccc(NC(=O)CSc2nn(-c3ccc(Cl)cc3)c(=S)s2)cc1S(=O)(=O)N(C)C,?,1%,15,9.2µM*,?,-5%
CCc1nn2c(=O)cc(COC(=O)c3cccs3)nc2s1,·,·,·,-16%,-2%,·
O=S(=O)(O)NC1CCCCC1,·,·,·,1%,-6%,·
Cc1ccc(NC(=O)CSc2ccc(C(N)=O)cc2[N+](=O)[O-])cc1,?,5%,13,?,?,-26%
CCC(CCC(C)C1CCC2C3CC=C4CC(OC(C)=O)CC[C@@]4(C)C3CC[C@@]12C)C(C)C (stereo partly drawn),·,·,·,-22%,-11%,·
COc1ccccc1NC(=O)C1=C(C)Nc2nnnn2C1c1cc(Br)c(O)c(OC)c1 (stereo not drawn),·,·,·,5%,1%,·
O=C(Nc1ccc(N2CCOCC2)cc1N1CCOCC1)c1ncoc1-c1cccc(F)c1,20%,2%,?,?,?,13%
CCN1CCN(S(=O)(=O)c2ccc(Cl)c(C(=O)Nc3ccccc3N3CCCCC3)c2)CC1,?,0%,-73*,16µM*,26µM*,?
O=c1cnc2cnc(N3CCNCC3)nc2n1C1CC1,·,·,·,7%,16%,·
O=C(NCc1ccccc1F)c1cccc(S(=O)(=O)NCc2ccccc2)c1,-11%,16%,-3,7%,?,-7%
CCOc1ccc(-c2nonc2NC(=O)COc2c(C)cc(C)cc2C)cc1OCC,·,·,·,?,-38%,·
O=c1cc(-c2ccc(F)cc2)nc(SCc2nc(-c3cccc(Cl)c3)no2)[nH]1,·,·,·,-8%,?,·
COCCNC(=O)c1cc(-c2ccccc2C)n(CC2CC(c3cccc([N+](=O)[O-])c3)=NO2)n1 (stereo not drawn),-9%,9%,-2,?,?,0%
CCCc1c(-c2ccc(Cl)cc2)ncn1Cc1ccccc1OC,?,·,-1,12µM*,21µM*,?
Cc1ccc(NCc2nnc(SCC(=O)N3CCCc4ccccc43)o2)c(C)c1,?,2%,-20,5.8µM*,18µM*,-9%
CC(C)Cn1c(N)c(C(=O)COC(=O)c2ccc(Br)cc2)c(=O)n(C)c1=O,-23%,-9%,?,?,23µM*,-12%
CCCCn1c(=O)n(Cc2cccc(F)c2)c(=O)c2c1ncn2Cc1ccco1,-9%,0%,-22,?,?,-7%

# High-throughput results (PubChem)
